# Several values for one entry are separate records, joined by “and”; a condition that tells them apart may be missing. Equal entries are not always repeated. Activity calls are given as the source filed them. How the source made its calls: active means hit-call score of the fitted dose curve at least 0.9, where 1 is the maximum; inactive means score below 0.9.
# Key:
# Settings in all cases: primary human HUVEC with PBMC; actives raise or lower the signal
# [1] = read-out: Monocyte Chemoattractant Protein-1 (MCP1), CCL2 (gene 6347); test: BSK_LPS_MCP1: BioMAP Diversity Plus: LPS Assay for Monocyte Chemoattractant Protein-1 (MCP1) Biomarker Activity (AID 2283081);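 on AC50: secreted MCP-1 protein quantified by ELISA in culture supernatant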
# Outline: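 Human umbilical vein endothelial cells co-cultured with PBMC, LPS-stimulated; secreted MCP-1 measured by ELISA 24 h after compound addition. Bidirectional curve fitting against DMSO baseline; SRB total-protein staining in parallel cultures for cytotoxicity.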
# [2] = BSK_LPS_PGE2: BioMAP Diversity Plus: LPS Assay for Prostaglandin E2 (PGE2) Biomarker Activity (AID 2283082);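 on AC50: secreted prostaglandin E2 measured by ELISA in LPS-stimulated co-culture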
# Outline: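 Endpoint derived from bidirectional curve fitting versus DMSO of ELISA-measured PGE2 in LPS-stimulated human primary vascular co-culture (HUVEC with PBMC) harvested at 24 h.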
# [3] = read-out: Macrophage colony-stimulating factor (MCSF), CSF1 (gene 1435); test: BSK_LPS_MCSF: BioMAP Diversity Plus: LPS Assay for Macrophage colony-stimulating factor (MCSF) Biomarker Activity (AID 2283083)
# Outline: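 HUVEC–PBMC co-culture, M-CSF measured by ELISA 24 h after chemical dosing. Fitted in both directions relative to DMSO as negative control; overt cytotoxicity assessed by SRB total-protein staining in parallel cultures.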
# [4] = read-out: Tissue Factor, F3 (gene 2152); test: BSK_LPS_TissueFactor: BioMAP Diversity Plus: LPS Assay for Tissue Factor Biomarker Activity (AID 2283084)
# Outline: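 Human umbilical vein endothelial cells co-cultured with PBMC were dosed with compound. Cell-surface CD142 was measured by ELISA 24 h later. Activity was fitted bidirectionally against DMSO, with SRB total-protein staining in parallel cultures for cytotoxicity.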
# [5] = read-out: Tumor necrosis factor (Homo sapiens) (UniProt P01375); test: BSK_LPS_TNFa: BioMAP Diversity Plus: LPS Assay for Tumour Necrosis Factor alpha (TNFa) Biomarker Activity (AID 2283085)
# Outline: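 Primary human vascular co-culture of HUVEC and PBMC; TNFa ELISA 24 h after treatment, analysed as increase or decrease relative to DMSO control.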
# [6] = read-out: Vascular cell adhesion molecule 1 (VCAM1), VCAM1 (gene 7412); test: BSK_LPS_VCAM1: BioMAP Diversity Plus: LPS Assay for Vascular cell adhesion molecule 1 (VCAM1) Biomarker Activity (AID 2283086)
# Outline: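 Primary human vascular co-culture (umbilical vein endothelium plus PBMC) stimulated with LPS received chemical; 24 h later VCAM-1 was read by ELISA. Overt cytotoxicity was assessed by sulforhodamine B staining of parallel cultures at the same time point.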
# CD38, CD38 (gene 952) = test: BSK_SAg_CD38: BioMAP Diversity Plus: SAg Assay for CD38 Biomarker Activity (AID 2283087)
# Outline: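 Fluorescence ELISA of cell-surface CD38 served as the read-out, with either increase or decrease fitted against DMSO controls. Cells were a human umbilical vein endothelium plus PBMC co-culture under SEB/TSST-1 stimulation, measured 24 h after dosing.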
# CD40, CD40 (gene 958) = test: BSK_SAg_CD40: BioMAP Diversity Plus: SAg Assay for CD40 Biomarker Activity (AID 2283088)
# Outline: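 HUVEC plus PBMC co-culture, superantigen-activated, with CD40 read by ELISA 24 h after dosing. Curves fitted in both directions against DMSO. Overt cytotoxicity checked by parallel SRB total-protein staining.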
# CD69, CD69 (gene 969) = test: BSK_SAg_CD69: BioMAP Diversity Plus: SAg Assay for CD69 Biomarker Activity (AID 2283089);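 on AC50: cell surface CD69 protein quantified by ELISA with fluorescence detection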
# Outline: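 Primary human vascular co-culture (umbilical vein endothelium with peripheral blood mononuclear cells) exposed to test chemical for 24 h. CD69 levels quantified by fluorescence ELISA; DMSO served as negative control for bidirectional fitting.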
# [7] = read-out: Monocyte Chemoattractant Protein-1 (MCP1), CCL2 (gene 6347); test: BSK_SAg_MCP1: BioMAP Diversity Plus: SAg Assay for Monocyte Chemoattractant Protein-1 (MCP1) Biomarker Activity (AID 2283090)
# Outline: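 MCP-1 levels in the endothelial–PBMC SAg co-culture were quantified by ELISA at 24 h post-dosing; both increases and decreases versus DMSO scored. Cytotoxicity monitored by SRB total protein in parallel cultures.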
# Tumor necrosis factor (Homo sapiens), sequence (P01375 whole entry, looked up): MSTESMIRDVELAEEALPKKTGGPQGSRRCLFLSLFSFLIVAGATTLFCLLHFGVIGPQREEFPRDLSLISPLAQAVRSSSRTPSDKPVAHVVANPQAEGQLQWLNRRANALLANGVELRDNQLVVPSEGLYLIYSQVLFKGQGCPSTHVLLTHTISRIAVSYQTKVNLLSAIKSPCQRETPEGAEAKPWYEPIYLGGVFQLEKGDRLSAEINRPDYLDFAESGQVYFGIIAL
structure (smiles),measurement,setting,value
Cc1cccc2c1ccc1ccccc12,outcome,[1],inactive
same,outcome,[2],inactive
same,outcome,[3],inactive
same,AC50,[4],3.97 µM (active)
same,outcome,[5],inactive
same,outcome,[6],inactive
same,outcome,"CD38, CD38 (gene 952)",inactive
same,outcome,"CD40, CD40 (gene 958)",inactive
same,outcome,"CD69, CD69 (gene 969)",inactive
same,outcome,[7],inactive
Oc1ccc(Cc2ccccc2O)cc1,outcome,[1],inactive
same,AC50,[2],1.77 µM (active) and 3.97 µM (active)
same,outcome,[3],inactive
same,outcome,[4],inactive
same,outcome,[5],inactive
same,outcome,[6],inactive
same,outcome,"CD38, CD38 (gene 952)",inactive
same,outcome,"CD40, CD40 (gene 958)",inactive
same,outcome,"CD69, CD69 (gene 969)",inactive
same,outcome,[7],inactive
COc1cc(OC)nc(NC(=O)NS(=O)(=O)Nc2ccccc2C(=O)N(C)C)n1,outcome,[1],inactive
same,outcome,[2],inactive
same,outcome,[3],inactive
same,outcome,[4],inactive
same,outcome,[5],inactive
same,outcome,[6],inactive
same,outcome,"CD69, CD69 (gene 969)",inactive
same,outcome,[7],inactive
CN(C)CCOC(c1ccccc1)c1ccccc1,outcome,[1],inactive
same,outcome,[2],inactive
same,outcome,[4],inactive
same,outcome,[5],inactive
same,outcome,[6],inactive
same,outcome,"CD69, CD69 (gene 969)",inactive
same,outcome,[7],inactive
CC(=O)Nc1ccc(O)cc1,outcome,[1],inactive
same,outcome,[2],inactive
same,outcome,[3],inactive
same,outcome,[4],inactive
same,outcome,[5],inactive
same,outcome,[6],inactive
same,outcome,"CD69, CD69 (gene 969)",inactive
same,outcome,[7],inactive
Cc1[nH]nc2c1N=C(c1ccccc1Cl)c1cc([N+](=O)[O-])ccc1N2,AC50,[1],5.17 µM (active)
same,AC50,[2],2.36 µM (active)
same,AC50,[3],3.38 µM (active)
same,AC50,[4],4.61 µM (active)
same,AC50,[5],4.86 µM (active)
same,AC50,[6],3.99 µM (active)
same,AC50,"CD69, CD69 (gene 969)",3.81 µM (active)
same,AC50,[7],3.44 µM (active)
O=C(O)CCC(F)(F)C(F)(F)C(F)(F)C(F)(F)C(F)(F)F,outcome,[1],inactive
same,outcome,[2],inactive
same,outcome,[3],inactive
same,outcome,[4],inactive
same,outcome,[5],inactive
same,outcome,[6],inactive
same,outcome,"CD69, CD69 (gene 969)",inactive
same,outcome,[7],inactive
CC(C)(C)c1ccc(O)c(O)c1,AC50,[1],29.1 µM (active)
same,outcome,[2],inactive
same,AC50,[3],29.2 µM (active)
same,AC50,[4],20 µM (active)
same,AC50,[5],32.8 µM (active)
same,AC50,[6],24 µM (active)
same,AC50,"CD69, CD69 (gene 969)",20 µM (active)
same,AC50,[7],30.6 µM (active)
Cc1ccc(C(=O)c2ccccc2)cc1,outcome,[1],inactive
same,AC50,[2],1.05 µM (active)
same,outcome,[3],inactive
same,outcome,[4],inactive
same,outcome,[5],inactive
same,outcome,[6],inactive
same,outcome,"CD40, CD40 (gene 958)",inactive
same,outcome,"CD69, CD69 (gene 969)",inactive
same,outcome,[7],inactive
COC1=CC(=O)C[C@@H](C)[C@]12Oc1c(Cl)c(OC)cc(OC)c1C2=O,outcome,[1],inactive
same,outcome,[2],inactive
same,outcome,[3],inactive
same,outcome,[4],inactive
same,outcome,[5],inactive
same,outcome,[6],inactive
same,outcome,"CD69, CD69 (gene 969)",inactive
same,outcome,[7],inactive
CCCCC=O,outcome,[1],inactive
same,outcome,[2],inactive
same,outcome,[3],inactive
same,outcome,[4],inactive
same,outcome,[5],inactive
same,outcome,[6],inactive
same,outcome,"CD69, CD69 (gene 969)",inactive
same,outcome,[7],inactive
CS(=O)(=O)c1ccc([C@@H](CC2CCCC2)C(=O)Nc2cnccn2)cc1Cl,outcome,[1],inactive
same,outcome,[2],inactive
same,outcome,[3],inactive
same,outcome,[4],inactive
same,outcome,[5],inactive
same,outcome,[6],inactive
same,outcome,"CD69, CD69 (gene 969)",inactive
same,outcome,[7],inactive
CCCCCCCCCCCCOS(=O)(=O)O,outcome,[1],inactive
same,outcome,[2],inactive
same,outcome,[3],inactive
same,outcome,[4],inactive
same,outcome,[5],inactive
same,outcome,[6],inactive
same,outcome,"CD69, CD69 (gene 969)",inactive
same,outcome,[7],inactive
C[C@]12CC[C@@H]3c4ccc(O)cc4CC[C@H]3[C@@H]1C[C@@H](O)[C@@H]2O,outcome,[1],inactive
same,outcome,[2],inactive
same,outcome,[3],inactive
same,outcome,[4],inactive
same,outcome,[5],inactive
same,outcome,[6],inactive
same,outcome,"CD69, CD69 (gene 969)",inactive
same,outcome,[7],inactive
CCC(C)c1ccccc1O (stereo unspecified),outcome,[1],inactive
same,AC50,[2],3.28 µM (active)
same,outcome,[3],inactive
same,outcome,[4],inactive
same,outcome,[5],inactive
same,outcome,[6],inactive
same,outcome,"CD40, CD40 (gene 958)",inactive
same,outcome,"CD69, CD69 (gene 969)",inactive
same,outcome,[7],inactive
O=C1OC2(c3ccccc31)c1cc(I)c(O)c(I)c1Oc1c2cc(I)c(O)c1I,AC50,[1],6.33 µM (active)
same,AC50,[2],3.14 µM (active)
same,AC50,[3],6.69 µM (active)
same,AC50,[4],19.8 µM (active)
same,outcome,[5],inactive
same,AC50,[6],9.02 µM (active)
same,AC50,"CD69, CD69 (gene 969)",10.5 µM (active)
same,AC50,[7],10.2 µM (active)
O=C(NO)c1ccccc1,outcome,[1],inactive
same,outcome,[2],inactive
same,outcome,[3],inactive
same,outcome,[4],inactive
same,outcome,[5],inactive
same,outcome,[6],inactive
same,outcome,"CD69, CD69 (gene 969)",inactive
same,outcome,[7],inactive
CCCCC(CC)C(=O)O (stereo unspecified),outcome,[1],inactive
same,outcome,[2],inactive
same,outcome,[3],inactive
same,outcome,[4],inactive
same,outcome,[5],inactive
same,outcome,[6],inactive
same,outcome,"CD69, CD69 (gene 969)",inactive
same,outcome,[7],inactive
CC[N+](CC)(CC)Cc1ccccc1,outcome,[1],inactive
same,outcome,[2],inactive
same,outcome,[3],inactive
same,outcome,[4],inactive
same,outcome,[5],inactive
same,outcome,[6],inactive
same,outcome,"CD69, CD69 (gene 969)",inactive
same,outcome,[7],inactive
CN(CCO)S(=O)(=O)C(F)(F)C(F)(F)C(F)(F)C(F)(F)C(F)(F)C(F)(F)C(F)(F)C(F)(F)F,outcome,[1],inactive
same,outcome,[2],inactive
same,outcome,[3],inactive
same,outcome,[4],inactive
same,outcome,[5],inactive
same,outcome,[6],inactive
same,outcome,"CD69, CD69 (gene 969)",inactive
same,outcome,[7],inactive
O=C(CCCN1CCC(O)(c2ccc(Cl)cc2)CC1)c1ccc(F)cc1,AC50,[1],29 µM (active)
same,outcome,[2],inactive
same,outcome,[3],inactive
same,AC50,[4],20 µM (active)
same,outcome,[5],inactive
same,outcome,[6],inactive
same,outcome,"CD69, CD69 (gene 969)",inactive
same,outcome,[7],inactive
C=CC(C)(CCC=C(C)C)OC(C)=O (stereo unspecified),outcome,[1],inactive
same,outcome,[2],inactive
same,outcome,[3],inactive
same,outcome,[4],inactive
same,outcome,[5],inactive
same,outcome,[6],inactive
same,outcome,"CD69, CD69 (gene 969)",inactive
same,outcome,[7],inactive
O=C(NCc1ncc(C(F)(F)F)cc1Cl)c1c(Cl)cccc1Cl,outcome,[1],inactive
same,outcome,[2],inactive
same,outcome,[3],inactive
same,outcome,[4],inactive
same,outcome,[5],inactive
same,outcome,[6],inactive
same,outcome,"CD69, CD69 (gene 969)",inactive
same,outcome,[7],inactive
C=CC(=C)CC/C=C(\C)CCC=C(C)C,outcome,[1],inactive
same,outcome,[2],inactive
same,outcome,[3],inactive
same,outcome,[4],inactive
same,outcome,[5],inactive
same,outcome,[6],inactive
same,outcome,"CD69, CD69 (gene 969)",inactive
same,AC50,[7],0.042 µM (active)
COc1cccc(O)c1,outcome,[1],inactive
same,outcome,[2],inactive
same,outcome,[3],inactive
same,outcome,[4],inactive
same,outcome,[5],inactive
same,outcome,[6],inactive
same,outcome,"CD69, CD69 (gene 969)",inactive
same,outcome,[7],inactive
NC(=NCCCCCCN=C(N)/N=C(\N)Nc1ccc(Cl)cc1)/N=C(\N)Nc1ccc(Cl)cc1,AC50,[1],4.95 µM (active)
same,outcome,[2],inactive
same,AC50,[3],4.92 µM (active)
same,AC50,[4],4.98 µM (active)
same,AC50,[5],20.5 µM (active)
same,AC50,[6],6.08 µM (active)
same,AC50,"CD69, CD69 (gene 969)",7.57 µM (active)
Clc1ccc(Nc2nnc(Cc3ccncc3)c3ccccc23)cc1,outcome,[1],inactive
same,outcome,[2],inactive
same,outcome,[3],inactive
same,outcome,[4],inactive
same,outcome,[5],inactive
same,outcome,[6],inactive
same,outcome,"CD40, CD40 (gene 958)",inactive
same,outcome,"CD69, CD69 (gene 969)",inactive
same,outcome,[7],inactive
OCC(CO)(CBr)CBr,outcome,[1],inactive
same,outcome,[2],inactive
same,outcome,[3],inactive
same,outcome,[4],inactive
same,outcome,[5],inactive
same,outcome,[6],inactive
same,outcome,"CD69, CD69 (gene 969)",inactive
same,outcome,[7],inactive
C=CC(=O)OCCC(F)(F)C(F)(F)C(F)(F)C(F)(F)C(F)(F)C(F)(F)C(F)(F)C(F)(F)F,outcome,[1],inactive
same,outcome,[2],inactive
same,outcome,[3],inactive
same,outcome,[4],inactive
same,outcome,[5],inactive
same,outcome,[6],inactive
same,outcome,"CD40, CD40 (gene 958)",inactive
same,outcome,"CD69, CD69 (gene 969)",inactive
same,outcome,[7],inactive
CCCCc1oc2ccccc2c1C(=O)c1cc(I)c(OCCN(CC)CC)c(I)c1,AC50,[1],26.1 µM (active)
same,outcome,[2],inactive
same,AC50,[3],10.8 µM (active)
same,AC50,[4],25.2 µM (active)
same,AC50,[5],23.5 µM (active)
same,AC50,[6],24.3 µM (active)
same,AC50,"CD69, CD69 (gene 969)",11.4 µM (active)
same,AC50,[7],20.5 µM (active)

# Reference: PubChem BioAssay (EPA / NIEHS)
